Inconclusive results are not listed. Activity calls are given as the source filed them. The calls were made as follows, unless noted: active = hit-call score of the fitted dose curve at least 0.9, where 1 is the maximum; inactive = score below 0.9.
Experiments:
[1] = CCTE_Mundy_HCI_Cortical_Synap_Neur_Matur_NeuriteSpotCountPerNeuron: CCTE's Synaptogenesis and Neurite Maturation Assay in rat cortical cells for Neurite Spot Count per Neuron Count, Mundy Lab (AID 2284215)
How it was run: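 High-content imaging counts synaptophysin puncta along MAP2-labelled neurites per neuron after chemical exposure of rat cortical cells from DIV 7 to termination at DIV 12 (AraC added DIV 5). Loss of signal relative to DMSO.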

[2] = CCTE_Mundy_HCI_Cortical_Synap_Neur_Matur_SynapseCount: CCTE's Synaptogenesis and Neurite Maturation Assay in rat cortical cells for Synapse Count, Mundy Lab (AID 2284218)
How it was run: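 Synapse count per neuron is measured in rat cortical neurons exposed to chemicals between DIV 7 and DIV 12, with glial growth arrested by AraC at DIV 5. Synaptophysin and MAP2 staining is imaged automatically; activity is fitted relative to DMSO.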

[3] = CCTE_Mundy_HCI_hN2_NOG_NeuriteCount: CCTE's Neurite Outgrowth Assay in human hN2 cells for Neurite Count, Mundy Lab (AID 2284219; active = hit-call score of the fitted dose curve at least 0.9, where 1 is the maximum)
How it was run: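 In this morphology assay, hNP1-derived neurons received test chemical 2 h post-plating and were fixed two days later in warm paraformaldehyde/sucrose containing Hoechst 33342. Neurites, labelled by rabbit anti-βIII-tubulin (1:800) and Alexa Fluor-488 (1:500), were counted automatically.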

[4] = CCTE_Mundy_HCI_hN2_NOG_NeuriteLength: CCTE's Neurite Outgrowth Assay in human hN2 cells for Neurite Length, Mundy Lab (AID 2284220; active = hit-call score of the fitted dose curve at least 0.9, where 1 is the maximum)
How it was run: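 Using βIII-tubulin immunofluorescence and Hoechst nuclear counterstain, this component quantifies neurite length in hNP1-derived neurons.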

[5] = CCTE_Mundy_HCI_hN2_NOG_NeuronCount: CCTE's Neurite Outgrowth Assay in human hN2 cells for Neuron Count, Mundy Lab (AID 2284221; active = hit-call score of the fitted dose curve at least 0.9, where 1 is the maximum)
How it was run: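 Read-out is the number of betaIII-tubulin-positive neurons imaged by automated high-content analysis, with DMSO as negative control.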

[6] = CCTE_Mundy_HCI_Cortical_Synap_Neur_Matur_NeuriteCount: CCTE's Synaptogenesis and Neurite Maturation Assay in rat cortical cells for Neurite Count, Mundy Lab (AID 2284222)
How it was run: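 Primary rat cortical cells were plated, treated with AraC at DIV 5, then exposed to chemicals from DIV 7 through DIV 12. After fixation and immunostaining for MAP2 and synaptophysin, imaging quantified neurites, with DMSO as the negative control.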

[7] = CCTE_Mundy_HCI_Cortical_Synap_Neur_Matur_CellBodySpotCount: CCTE's Synaptogenesis and Neurite Maturation Assay in rat cortical cells for Cell Body Spot Count, Mundy Lab (AID 2284223)
How it was run: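 High-content imaging counts synaptophysin puncta on neuronal cell bodies per neuron after MAP2/synaptophysin immunostaining. Rat primary cortical cells, glia arrested with AraC at DIV 5, were exposed DIV 7–12; signal decrease measured against DMSO.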

[8] = CCTE_Mundy_HCI_Cortical_NOG_NeuronCount: CCTE's Neurite Outgrowth Assay in rat cortical cells for Neuron Count, Mundy Lab (AID 2284236; active = hit-call score of the fitted dose curve at least 0.9, where 1 is the maximum;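 also: neurons counted by imaging betaIII-tubulin and Hoechst stained cortical cells; cells exposed to compound for about 48 hours before fixation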)
How it was run: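 Read-out: neuron number by high-content imaging of betaIII-tubulin (Alexa Fluor-488) and Hoechst-labelled rat primary cortical cells.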

[9] = CCTE_Mundy_HCI_Cortical_NOG_BPCount: CCTE's Neurite Outgrowth Assay in rat cortical cells for Branch Point Count, Mundy Lab (AID 2284237);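 also: branch points counted about two days after chemical exposure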
How it was run: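 Measured 50.33 h after dosing, this morphology endpoint uses rat primary cortical cultures labelled for betaIII-tubulin. Branch points are quantified by high-content imaging, with DMSO as negative control and baseline.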

[10] = CCTE_Mundy_HCI_hNP1_Casp3_7: CCTE's Caspase-Glo 3/7 Assay in human neuroprogenitor cells for Apoptosis, Mundy Lab (AID 2284240)
How it was run: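 Neuroepithelial-lineage stem cells from WA09 embryonic cells were treated with chemicals after 40–44 h of culture. Twenty-four hours later, caspase-3/7 activation was detected luminescently after a 30 min room-temperature reagent step, with DMSO as baseline.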

[11] = CCTE_Mundy_HCI_hNP1_CellTiter: CCTE's Cell Titer-Glo 2 Assay in human neuroprogenitor cells for Viability, Mundy Lab (AID 2284241; active = hit-call score of the fitted dose curve at least 0.9, where 1 is the maximum;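 also: a hit is a drop in ATP luminescence versus DMSO meaning reduced viability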)
How it was run: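 Measures ATP content in human neural progenitors derived from WA09 embryonic cells. Read-out at 26.5 hours after dosing, with DMSO serving as the negative control and baseline.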

[12] = CCTE_Mundy_HCI_Cortical_Synap_Neur_Matur_NeuronCount: CCTE's Synaptogenesis and Neurite Maturation Assay in rat cortical cells for Neuron Count, Mundy Lab (AID 2284242; active = hit-call score of the fitted dose curve at least 0.9, where 1 is the maximum;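 also: neuron number from Hoechst nuclei and MAP2 staining by high-content imaging; hits reduce neuron count versus DMSO baseline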)
How it was run: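 Imaging-based neuron count in rat cortical cultures after chemical exposure from DIV 7 to DIV 12, with AraC added at DIV 5. Activity is fitted relative to DMSO.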

[13] = IUF_NPC2c_oligodendrocyte_migration_120hr: Leibniz Research Institute for Environmental Medicine (IUF) 120-hour Neural Progenitor Cell Migration Assay for Oligodendrocyte Migration (NPC2c) (AID 2284297);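 also: O4-positive oligodendrocyte migration distance divided by radial glia migration distance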
How it was run: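 Exposure runs 5 days from differentiation onset at 37C, seven concentrations plus solvent control, DMSO at most 0.1%, applied to primary hNPC spheres on laminin. After fixation, O4 immunostaining gives oligodendrocyte distance from the sphere core, relative to radial glia migration.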

[14] = IUF_NPC2a_radial_glia_migration_120hr: Leibniz Research Institute for Environmental Medicine (IUF) 120-hour Neural Progenitor Cell Migration Assay for Radial Glia Migration (NPC2a) (AID 2284298)
How it was run: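 Migration distance in um, sphere core edge to migration-area edge, derived by nuclei-density algorithm from Hoechst images after 120 h compound exposure. Primary hNPC spheres differentiated on poly-D-lysine/laminin in N2 medium, 37C; medium half-replaced day 3.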

[15] = IUF_NPC2a_radial_glia_migration_72hr: Leibniz Research Institute for Environmental Medicine (IUF) 72-hour Neural Progenitor Cell Migration Assay for Radial Glia Migration (NPC2a) (AID 2284299)
How it was run: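 Migration out of plated human neural progenitor spheres is scored at 72 h as the distance in um from the sphere core edge to the edge of the migration area. Values are the mean of four manual measurements per well, normalised to DMSO.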

[16] = IUF_NPC2b_neuronal_migration_120hr: Leibniz Research Institute for Environmental Medicine (IUF) 120-hour Neural Progenitor Cell Migration Assay for Neuron Migration (NPC2b) (AID 2284300)
How it was run: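 TUBB3-positive neurons are imaged after 120 h of differentiation, and their mean distance from the sphere edge is normalised to radial glia migration. Single 0.3 mm fetal hNPC spheres on poly-D-lysine/laminin received 7 compound concentrations, ≤0.1% DMSO, refreshed at day 3.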

[17] = IUF_NPC3_neuronal_differentiation_120hr: Leibniz Research Institute for Environmental Medicine (IUF) 120-hour Neuronal Differentiation Assay (NPC3) (AID 2284301)
How it was run: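 Primary human fetal neural progenitor spheres (GW 16-19, 0.3 mm) plated on poly-D-lysine/laminin in N2 medium, exposed from day 0 for 120 h with half-medium refresh at day 3. TUBB3+ cells as percent of Hoechst nuclei in migration area; DMSO baseline.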

[18] = IUF_NPC4_neurite_length_120hr: Leibniz Research Institute for Environmental Medicine (IUF) 120-hour Neuronal Morphology Assay for Neurite Length (NPC4) (AID 2284302)
How it was run: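 Human fetal cortex (GW 16-19) neural progenitor spheres, 0.3 mm, were plated on poly-D-lysine/laminin in N2 differentiation medium and exposed from day 0 for 120 h, half-feeding at day 3. Mean TUBB3+ neurite length (µm) came from skeletonized images, relative to DMSO.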

[19] = IUF_NPC4_neurite_area_120hr: Leibniz Research Institute for Environmental Medicine (IUF) 120-hour Neuronal Morphology Assay for Neurite Area (NPC4) (AID 2284305; active = hit-call score of the fitted dose curve at least 0.9, where 1 is the maximum)
How it was run: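 Human fetal cortex-derived neural progenitor spheres (0.3 mm, GW 16-19) plated on poly-D-lysine/laminin in N2 differentiation medium and exposed from day 0 for 120 h across 7 concentrations plus solvent control. Neurite area is mean pixel area per TUBB3-positive neuron via skeletonization, analysed relative to DMSO.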

[20] = IUF_NPC2-5_cytotoxicity_72hr: Cytotoxicity Assessment at 72 hours in the Leibniz Research Institute for Environmental Medicine (IUF) Neural Progenitor Cell Migration and Differentiation Assay for Cytotoxicity (NPC2-5) (AID 2284306; active = hit-call score of the fitted dose curve at least 0.9, where 1 is the maximum;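 also: LDH release into supernatant measured by resorufin fluorescence marking membrane damage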)
How it was run: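 Human fetal (GW 16-19) neural progenitor spheres, 0.3 mm, plated on poly-D-lysine/laminin in N2 differentiation medium and exposed from day 0 to 7 concentrations plus solvent control (DMSO ≤0.1%). LDH-dependent resazurin-to-resorufin fluorescence in supernatant at 72 h.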

[21] = IUF_NPC2-5_cytotoxicity_120hr: Cytotoxicity Assessment at 120 hours in the Leibniz Research Institute for Environmental Medicine (IUF) Neural Progenitor Cell Migration and Differentiation Assay (NPC2-5) (AID 2284307; active = hit-call score of the fitted dose curve at least 0.9, where 1 is the maximum)
How it was run: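 Membrane-integrity loss measured as LDH activity in medium supernatant via resazurin-to-resorufin fluorescence after 120 h exposure. hNPC spheres from GW 16-19 fetal cortex differentiated on poly-D-lysine/laminin, 37C, medium half-refreshed day 3; seven concentrations, DMSO max 0.1%.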

[22] = IUF_NPC2-5_cell_number_120hr: Cell Number Assessment at 120 hours in the Leibniz Research Institute for Environmental Medicine (IUF) Neural Progenitor Cell Migration and Differentiation Assay (NPC2-5) (AID 2284308);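 also: count of Hoechst-stained nuclei in migration zone around plated human neural progenitor spheres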
How it was run: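 Counting of all Hoechst-stained nuclei in the migration area at 120 h, versus DMSO control. Primary hNPC spheres differentiated on poly-D-lysine/laminin in N2 medium at 37C, dosed from day 0 (7 concentrations, DMSO ≤0.1%), half-refed day 3.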

[23] = IUF_NPC2-5_viability_120hr: Viability Assessment at 120 hours in the Leibniz Research Institute for Environmental Medicine (IUF) Neural Progenitor Cell Migration and Differentiation Assay (NPC2-5) (AID 2284312)
How it was run: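 Human fetal (GW 16-19) neural progenitor spheres of 0.3 mm were plated on poly-D-lysine/laminin in N2 differentiation medium and exposed from day 0 for 120 h, with half-medium refresh at day 3. Viability was read as alamar blue resazurin-to-resorufin fluorescence against DMSO.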

O=[As]O
AC50 [1]: 5 µM (active) | AC50 [2]: 5 µM (active) | AC50 [3]: 6.15 µM (active) | AC50 [4]: 5.09 µM (active) | AC50 [5]: 4.47 µM (active) | AC50 [6]: 4.43 µM (active) | AC50 [7]: 5 µM (active) | AC50 [8]: 3.59 µM (active) | AC50 [9]: 2.61 µM (active) | AC50 [10]: 3.8 µM (active) | AC50 [11]: 6.1 µM (active) | AC50 [12]: 2.74 µM (active) | outcome [13]: inactive | AC50 [14]: 0.805 µM (active) | outcome [15]: inactive | outcome [16]: inactive | outcome [17]: inactive | AC50 [18]: 0.752 µM (active) | outcome [19]: inactive | outcome [20]: inactive | outcome [21]: inactive | outcome [22]: inactive | outcome [23]: inactive
